Each structure is given as a SMILES string. In all, about 69,000 compounds went through this assay and about 8,600 (12%) showed an effect of 50% or more. The full list was thinned out, with strong results kept by preference.

Here are results for 52 compounds from ChEMBL document CHEMBL4513216, “Probing the Open Global Health Chemical Diversity Library for Multistage-Active Starting Points for Next-Generation Antimalarials” (ACS Infect Dis, 2020).

The test has as its system Plasmodium berghei. Nature of the test: Screen against P. berghei liver stage (PbLuc), transformed with Luciferase, at 10uM. It is filed as functional, HepG2. The following applies: tested at 10 uM.
For `COCCNS(=O)(=O)c1ccc(CNc2ncccc2C#N)cc1`, the INHIBITION was 48.4%. As to `Cn1cc(CN(CC2(O)CNCCOC2)C2CCCCC2)cn1` (configuration not stated), the INHIBITION came to 38.5%. As for `CNc1snc(C)c1C(=O)N1CCCC(n2ccnc2)C1` (configuration not stated), the figure is 33.8%; as for `O=C(NCCCc1ccccn1)c1cn(CCN2CCNCC2)nn1`, -37.8%; as for `Cc1ccc(CNCc2nnc3n2CC(C(F)(F)F)CC3)cc1` (configuration not stated), 45.1%. As to `CCn1ncnc1C1CC(=O)NCc2nc(N)sc21` (configuration not stated), the INHIBITION was found to be 19.7%. Then `Cc1cccnc1C(=O)N1C[C@@H]2CC[C@H](Oc3cccc(F)c3)[C@@H]2C1`, with 20.8%.

As to `CC(C)n1nc2c(cc1=O)CN(Cc1nc(-c3ccoc3)no1)CC2`, the INHIBITION came to 77.9%. Regarding `Cc1ccc(C(=O)NS(C)(=O)=O)cc1I`, the INHIBITION worked out at 32.3%. `O=c1[nH]c2nc(NCC3CCCO3)ncc2c(=O)n1-c1cccc(F)c1` (configuration not stated): the INHIBITION came out at -26.2%.

For the compound `Cn1nccc1C(=O)NC(C)(C)c1noc(C(C)(C)C)n1`, the INHIBITION was found to be 12.7%. As to `Cc1cnn(CC2CCN(CC(O)COc3ccccc3)CC2)c1` (configuration not stated), the INHIBITION stood at 14.5%. Then `Cn1ccc2c(C(=O)N3CCCC(c4nnc[nH]4)C3)cccc21` (configuration not stated), with -66.9%; and `Cc1c[nH]c(C(=O)N2CCn3nc(C(=O)NC4CC4)cc3C2)n1`, with 53.7%; and `CCn1ccc(-c2cc(NCCCOc3ccccc3C)nc(C)n2)n1`, with 82.4%.

Consider `CC(C)c1nccc(CN2CCCC(O)(CN3CCCC3)C2)n1` (configuration not stated), for which the INHIBITION turned out to be 62%. With `Cc1cccc(C(C(=O)N(C)Cc2ccon2)N(C)C)c1` (configuration not stated), the INHIBITION is given as 25.9%.

Take `Nc1cnc(-c2cccc3c2CCNC3)cn1`: the INHIBITION is on record as -0.178%. Consider `CN(C)S(=O)(=O)N1C[C@@H](OCc2cccnc2)[C@H]2OCCC[C@H]21`, for which the INHIBITION worked out at 11.6%.

In the case of `Cc1cccc(C2CCCN(S(=O)(=O)c3cccnc3)C2)n1` (configuration not stated), the INHIBITION amounted to 19.36%. Consider `CC(C)(C)c1nc(CN(Cc2cccs2)C2CCS(=O)(=O)C2)no1` (configuration not stated), for which the INHIBITION was found to be 34.7%.

Consider `CC(C)C[C@H](NC(=O)N1CCC(Cc2ccccc2)CC1)C(=O)O`, for which the INHIBITION worked out at 43.4%. In the case of `N[C@H]1CN(C(=O)CCCc2ccc(F)cc2)C[C@@H]1C1CC1`, the INHIBITION was 25.1%. Take `CCn1cnnc1CNC(=O)NCC(C(C)C)N1CCC(C)CC1` (configuration not stated): the INHIBITION came to 37.1%.

In the case of `Cn1cc(CNC2CCCOc3c2ccc2ccccc32)cn1` (configuration not stated), the INHIBITION was -28.7%.

As for `CC(C)N1CC(C(=O)N2CCc3c(nc(CC4CC4)[nH]c3=O)C2)CC1=O` (configuration not stated), the INHIBITION was determined as 20.6%. As for `CCCC(NC(=O)NCc1cccc(N(C)C)n1)c1ccccn1` (configuration not stated), the figure is 58.5%. `CCCN(CCC)C(=O)c1cnn(C)c1C`: the INHIBITION is 51.3%. Take `O=C(N[C@@H]1CN(c2ncccn2)C[C@@H]2CCCO[C@@H]21)c1ccncc1`: the INHIBITION is reported as 35.8%. On to `COc1ccc2[nH]cc(-c3ccnc(NC4CCCC4)n3)c2c1`, for which the INHIBITION came to 90.1%. As to `CS(=O)(=O)N1CCCCCC1C1CCN(Cc2nc(C3CC3)no2)CC1` (configuration not stated), the INHIBITION is on record as 29.1%. In the case of `CSCC(=O)N1CCCC(n2ccnc2C(C)C)C1` (configuration not stated), the INHIBITION was found to be 45.4%. For the compound `CCc1ncc(C(=O)N2CCC(Nc3ccc(C)nn3)CC2)s1`, the INHIBITION is recorded as -58.7%. Take `NC(=O)CN(Cc1ncc(-c2ccc(F)cc2)o1)C1CCCC1`: the INHIBITION was -13.6%. As to `CCCc1nn(Cc2ccc(Br)s2)c(=O)o1`, the INHIBITION was found to be 40.5%. As to `CC(=O)N1CCc2cc(Cl)cc(Cl)c2C1`, the INHIBITION is listed as 37.7%.

Turning to `CC(C)c1ncc2c(n1)CN(c1ncnc3[nH]ccc13)CC2`, the INHIBITION is given as 63.4%.

On to `Cc1cnn(CC2CCCN2C(=O)CCc2ccncc2)c1` (configuration not stated), for which the INHIBITION stood at -14%. Consider `Cc1n[nH]c(C)c1NC(=O)CN1CCCC1Cn1cncn1` (configuration not stated), for which the INHIBITION turned out to be 30%. Take `Cc1ccc(C(=O)Nc2ccccc2N2CCCC2)n1C`: the INHIBITION is reported as 21.2%. Turning to `CCC/C=C/c1ccc(CN2CCN(C)CC2)cn1`, the INHIBITION came to -13.2%. On to `Cc1cc(C(=O)Nc2ccn(CCCN3CCCC3)n2)c(C)o1`, for which the INHIBITION was 18.2%.

For `O=C(c1cc(=O)c(OCc2ccccc2)co1)N1CCSCC1`, the INHIBITION came out at 21.5%. Then `COCCN1C(=O)[C@@H]2CC[C@H]1CN(Cc1nnc(-c3ccccc3)o1)C2`, with -24.5%. For the compound `NC(=O)C1CCN(CCc2ccc(NCc3cccnc3)cc2)CC1`, the INHIBITION was determined as 25.3%. `c1ccc(-c2cc(CNCCCN3CCCCC3)c3nnnn3c2)cc1`: the INHIBITION was -38.2%. As for `Cc1nc(CN2CCCC(Cn3cc(CCO)nn3)C2)c[nH]1` (configuration not stated), the figure is 18.5%; as for `O=C(c1ccc(Cl)cc1)N1CCC(N2CCCCC2=O)CC1`, 27.5%; as for `CCCN1CCC2(C1)c1ccccc1S(=O)(=O)N2Cc1ccccc1` (configuration not stated), 68.4%. With `CN(C)C(=O)c1nn(C)c2c1CN(Cc1cccs1)C2`, the INHIBITION is given as -6.23%.

Regarding `O=C(CCS(=O)(=O)c1ccccc1)NC1CCOC2(CCOCC2)C1` (configuration not stated), the INHIBITION is given as 12.1%. As for `CNC(=O)c1cccnc1NCc1ccc(-n2cccn2)cc1`, the INHIBITION was 26.4%.
